Reference: PubChem BioAssay (EPA / NIEHS)
Active and inactive are the calls of the source. Rule for the calls: active = hit-call score of the fitted dose curve at least 0.9, where 1 is the maximum; inactive = score below 0.9.

The compounds below were run on Tissue Factor, F3 (gene 2152) (assay: BSK_CASM3C_TissueFactor: BioMAP Diversity Plus: CASM3C Assay for Tissue Factor Biomarker Activity (AID 2283052;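 note: cell surface tissue factor protein level read by ELISA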)). Conditions: primary human coronary artery smooth muscle cells; actives raise or lower the signal.

Row | Compound | outcome | AC50
1 | Cn1cc[nH]c1=S | inactive | 
2 | CC(C)CC(C)O (stereo not drawn) | inactive | 
3 | O=C1CN(N=Cc2ccc([N+](=O)[O-])o2)C(=O)N1 | inactive | 
4 | OCc1ccccc1 | inactive | 
5 | NC(=O)N(O)[C@@H]1COc2cc(OCc3ccccc3)ccc21 | inactive | 
6 | C=CCc1cc(S(=O)(=O)c2ccc(O)c(CC=C)c2)ccc1O |  | 36.7 µM (active)
7 | CC(C)C(=O)Nc1ccc([N+](=O)[O-])c(C(F)(F)F)c1 | inactive | 
8 | CCn1nc(C)c2c1C(=O)NCC(c1ccc(O)cc1)=N2 | inactive | 
9 | COc1cc2c(c(OC)c1OC)-c1ccc(OC)c(=O)cc1[C@@H](NC(C)=O)CC2 | inactive | 
10 | CNC(C)=O | inactive | 
11 | CCOC(N)=O | inactive | 
12 | FC(F)=C(F)C(F)(F)C(F)(F)C(F)(F)C(F)(F)C(F)(F)C(F)(F)F | inactive | 
13 | c1ccc2cc3ccccc3cc2c1 | inactive | 
14 | CCCCOC(=O)c1ccccc1 | inactive | 
15 | O=C(Cl)C(F)(F)C(F)(F)C(F)(F)C(=O)Cl | inactive | 
16 | Cn1c(=O)c2[nH]cnc2n(C)c1=O | inactive | 
17 | CCCOc1ccc(S(=O)(=O)N2CCN(CC)CC2)cc1-c1nc2c(CC)n(Cc3ccccn3)nc2c(=O)[nH]1 | inactive | 
18 | CC(C)CCCCCCOC(=O)C1CCCCC1C(=O)OCCCCCCC(C)C (stereo not drawn) | inactive | 
19 | COS(C)(=O)=O | inactive | 
20 | O=C(O)[C@H](O)[C@@H](O)C(=O)O | inactive | 
21 | Cc1nccn1-c1ccc(Sc2cccc(C3(C(N)=O)CCOCC3)c2)cc1 | inactive | 
22 | CCCc1ccccc1 | inactive | 
23 | C[C@@H](Oc1ccc(CNC(=O)c2cccnc2Oc2ccc3c(c2)OCO3)c(F)c1)C(=O)O | inactive | 
